Screens: PubChem, Broad Institute
Only a selection was taken, and hits are over-represented in it overall.
DUX4 txn inh = blocks DUX4-driven transcriptional activation; 293T-iDUX4 ZSCAN4-Gaussia luciferase reporter, 24 h; stronger effect = lower value; activity change, negative = inhibition, % (test concentration not listed); 37,000 compounds, 0.8% hits;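 active = mean inhibition of at least 10% in the main channel, exceeding the control channel by a set limit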
Large screens that a line does not name were inactive; ! = repeats disagree.

COCC#Cc1ccc([C@H]2[C@@H](CO)N3C(=O)CN(C(=O)c4cccnc4)C[C@@H]23)cc1	none
OC[C@H]1[C@@H](c2ccc(C#Cc3ccccc3F)cc2)[C@@H]2CN(Cc3cncnc3)CCCCN12	none
COCCNC(=O)C[C@@H]1C[C@H]2c3cc(NC(=O)Nc4ccccc4F)ccc3O[C@H]2[C@H](CO)O1	none
COc1ccc(C#Cc2ccc3c(c2)[C@@H]2[C@@H](CCN2C(=O)c2ccccc2F)[C@@H](CO)N3)cc1	none
C[C@H](CO)N1C[C@H](C)[C@@H](CN(C)S(C)(=O)=O)OCc2ccccc2-c2c(n(C)c3ccccc23)C1=O	none
CN(C)C(=O)c1ccc(-c2ccc([C@@H]3[C@@H](CO)N4CCCCN(CCC(F)(F)F)C[C@@H]34)cc2)cc1	none
COc1cccc(S(=O)(=O)N2C[C@@H]3N[C@H](C2)C3c2ccc(-c3ccccc3F)cc2)c1 (stereo not given in full)	DUX4 txn inh -69!
c1ccc(-c2ccc(C3[C@H]4CNC[C@@H]3N4Cc3nccs3)cc2)cc1 (stereo not given in full)	none
OC[C@H]1[C@@H](c2ccc(C#Cc3ccccc3F)cc2)[C@H]2CN(Cc3cncnc3)CCCCN21	none
COc1ccc2c3c(n(C)c2c1)[C@H](CO)N(C(C)=O)CC31CCN(S(=O)(=O)c2ccccc2)CC1	none
CCC(=O)N1CC(=O)N2[C@H](CO)[C@H](c3ccc(-c4ccccc4C)cc3)[C@@H]2C1	none
O=C(C1CCOCC1)N1[C@H](CO)[C@H](c2ccccc2)C12CN(Cc1cncnc1)C2	none
COc1cccc(S(=O)(=O)N2C[C@@H]3N[C@H](C2)C3c2ccc(-c3ccccc3C)cc2)c1 (stereo not given in full)	DUX4 txn inh -36!
COc1ccc(C#Cc2ccc([C@H]3[C@@H](CO)N4CCCCN(Cc5ccncc5)C[C@H]34)cc2)cc1	DUX4 txn inh -32
O=C(C[C@H]1C[C@@H]2c3cc(NC(=O)Nc4ccccc4F)ccc3O[C@@H]2[C@H](CO)O1)NCc1cc(F)ccc1F	none
Cc1ccc(-c2ccc([C@@H]3[C@@H](CO)N4C(=O)CN(C(=O)c5cccnc5)C[C@@H]34)cc2)cc1	none
Cc1cccc(-c2ccc(C3[C@H]4CNC[C@@H]3N4Cc3cccc(F)c3)cc2)c1 (stereo not given in full)	none
O=C(C1CC1)N1CCCCN2[C@H](C1)[C@H](c1ccc(-c3cccc(F)c3)cc1)[C@@H]2CO	none
CCCC(=O)Nc1ccc2c(c1)OC[C@@H](C)NC[C@@H](C)[C@@H](OC)CN(C)C2=O	none
COc1cccc(-c2ccc(C3[C@@H]4CN(S(=O)(=O)Cc5ccccc5)C[C@H]3N4)cc2)c1 (stereo not given in full)	DUX4 txn inh -22
CO[C@@H]1CN(C)C(=O)c2cc(NC(=O)c3ccc4c(c3)OCO4)ccc2OC[C@@H](C)NC[C@@H]1C	none
CN(C)C(=O)c1cccc(-c2ccc(C3[C@H]4CNC[C@@H]3N4S(=O)(=O)c3ccc(Cl)cc3)cc2)c1 (stereo not given in full)	none
COc1cccc(NC(=O)N(C)C[C@H]2OCc3ccccc3-c3ccccc3C(=O)N([C@@H](C)CO)C[C@@H]2C)c1	none
OC[C@H]1[C@H](c2ccc(C#CC3(O)CCCC3)cc2)[C@@H]2CN(Cc3ccncc3)CCCCN12	none
Cc1cccc(-c2ccc([C@H]3[C@H]4CN(CCC(F)(F)F)CCCCN4[C@H]3CO)cc2)c1	DUX4 txn inh -49
CCCNC(=O)C[C@H]1CC[C@@H]2[C@H](COC[C@H](O)CN2Cc2cccc(F)c2)O1	none
O=S(=O)(NCC[C@@H]1CC[C@H](NS(=O)(=O)c2cccc(Cl)c2)[C@@H](CO)O1)c1cccc(F)c1	none
O=C(C[C@H]1CC[C@H]2[C@@H](COC[C@H](O)CN2CC2CCOCC2)O1)NCc1ccc(Cl)cc1	DUX4 txn inh -29
COc1ccc(C#Cc2ccc([C@H]3[C@H]4CN(C(=O)Nc5ccccc5F)CCCCN4[C@H]3CO)cc2)cc1	none
CCCC#Cc1ccc([C@H]2[C@H](CO)N3CCCCN(Cc4ccncc4)C[C@@H]23)cc1	none
N#C[C@@H]1[C@@H](c2ccc(C3=CCCCC3)cc2)[C@H](CO)N1C(=O)CN1CCOCC1	none
OC[C@@H]1[C@H](c2ccc(-c3cccc(F)c3)cc2)[C@H]2CN(Cc3cncnc3)CCCCN12	none
CCC(=O)N1CC2(CN(Cc3ccncc3)C2)c2c(n(C)c3cc(OC)ccc23)[C@H]1CO	none
CN1[C@@H]2c3ccc(/C=C/c4ccccc4)c(=O)n3C[C@H]1[C@H](CO)[C@H]2C(=O)NC1CCCCC1	none
CCCN1[C@@H]2c3ccc(-c4ccc(F)cc4)c(=O)n3C[C@H]1[C@H](CO)[C@H]2C(=O)NCC1CC1	none
OC[C@@H]1[C@@H](c2ccc(C#Cc3ccccc3F)cc2)[C@@H]2CN(CC3CCOCC3)CCCCN12	DUX4 txn inh -28
O=C(C[C@H]1C=C[C@@H](NC(=O)C2CCC2)[C@@H](CO)O1)NCCCN1CCOCC1	none
COc1ccc(C#Cc2ccc([C@@H]3[C@@H](CO)N4CCCCN(Cc5ccncc5)C[C@@H]34)cc2)cc1	DUX4 txn inh -45
C[C@H]1CN([C@@H](C)CO)C(=O)c2c(c3ccccc3n2C)-c2ccccc2CO[C@H]1CN(C)S(C)(=O)=O	none
CC(=O)N1CCCCN2[C@H](CO)[C@@H](c3ccc(C#Cc4ccccc4F)cc3)[C@H]2C1	none
COC(=O)C[C@@H]1CC[C@@H]2[C@H](COC[C@@H](O)CN2S(=O)(=O)c2ccccc2C)O1	none
COCC(=O)N1C[C@@H]2[C@H](c3ccccc31)[C@H](CO)N2C(=O)Nc1ccccc1Cl	none
O=C(CC1CC1)Nc1ccc2c(c1)[C@H]1C[C@H](CC(=O)NC3CCCCC3)O[C@H](CO)[C@H]1O2	none
CO[C@@H]1CN(C)C(=O)c2cc(NC(=O)c3ccccc3F)ccc2OC[C@H](C)N(CC2CCOCC2)C[C@@H]1C	none
CC(C)CC#Cc1ccc([C@H]2[C@H]3CN(C(=O)c4cccc(F)c4)CC(=O)N3[C@H]2CO)cc1	none
CC[C@@H]1C/C=C\C[C@H](c2ccccc2)NC(=O)CCC(=O)N1	none
O=C(C[C@@H]1C[C@@H]2c3cc(NC(=O)c4cccnc4)ccc3O[C@@H]2[C@H](CO)O1)NC1CCCCC1	none
CN(C)C(=O)c1cccc(-c2ccc(C3[C@@H]4CN(C(=O)Cc5ccccc5)C[C@H]3N4)cc2)c1 (stereo not given in full)	none
OC[C@@H]1[C@H](c2ccc(C#CC3(O)CCCC3)cc2)[C@H]2CN(Cc3ccncc3)CCCCN12	none
COCC(=O)Nc1ccc2c(c1)C(=O)N(C)C[C@H](OC)[C@H](C)CN(C(C)=O)[C@@H](C)CO2	none
O=C(c1ccccn1)N1CC[C@H]2[C@H](CO)Nc3ccc(-c4ccc(F)cc4)cc3[C@H]21	none
O=C(C[C@H]1CC[C@H]2[C@@H](COC[C@H](O)CN2CC2CCCCC2)O1)NCc1ccc(Cl)cc1	none
O=C(c1ccccc1F)N1CC[C@@H]2[C@@H](CO)Nc3ccc(C#Cc4ccccc4F)cc3[C@@H]21	none
C[C@H]1CN([C@@H](C)CO)C(=O)c2ccccc2-c2ccccc2CO[C@H]1CN(C)Cc1cccc2c1OCCCO2	none
